# Results as given in PubChem BioAssay AID602123 (The Scripps Research Institute Molecular Screening Center, 2011).
# About 1,500 (0.42%) of roughly 360,000 compounds were called active. This is one part of a sample in which actives are shown more often than they occur. Cut-off read from the data, not from the text of the source: active = inhibition above about 13% (passing the limit was not always enough); inactive = the rest.
# Molecular target: Lon protease (Escherichia coli (strain K12)) (UniProt P0A9M0)
# Sequence (P0A9M0 whole entry, looked up): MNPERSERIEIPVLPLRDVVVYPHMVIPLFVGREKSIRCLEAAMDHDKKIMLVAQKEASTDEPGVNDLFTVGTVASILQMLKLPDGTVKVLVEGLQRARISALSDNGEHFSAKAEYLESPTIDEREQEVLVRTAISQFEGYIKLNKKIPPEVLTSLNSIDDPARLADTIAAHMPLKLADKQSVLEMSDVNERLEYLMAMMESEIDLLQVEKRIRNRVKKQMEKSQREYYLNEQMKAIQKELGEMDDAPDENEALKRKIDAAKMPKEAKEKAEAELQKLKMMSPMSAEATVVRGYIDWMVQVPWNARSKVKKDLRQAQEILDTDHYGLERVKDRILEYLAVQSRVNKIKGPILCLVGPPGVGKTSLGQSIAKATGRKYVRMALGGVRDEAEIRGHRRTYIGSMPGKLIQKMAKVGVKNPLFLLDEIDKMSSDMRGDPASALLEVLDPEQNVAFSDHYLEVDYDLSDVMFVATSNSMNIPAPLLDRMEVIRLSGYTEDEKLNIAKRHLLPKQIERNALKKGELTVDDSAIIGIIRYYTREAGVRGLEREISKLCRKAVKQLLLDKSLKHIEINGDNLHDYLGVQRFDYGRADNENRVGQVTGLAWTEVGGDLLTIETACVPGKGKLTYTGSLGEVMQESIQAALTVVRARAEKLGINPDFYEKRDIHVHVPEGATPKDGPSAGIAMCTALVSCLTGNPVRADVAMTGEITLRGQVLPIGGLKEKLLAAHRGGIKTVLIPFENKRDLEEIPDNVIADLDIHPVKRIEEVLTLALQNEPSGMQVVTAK
# Experiment: inhibitors of E. coli Lon protease, primary screen, biochemical, fluorescence polarization (AID 602123);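 note: 0% = enzyme with probe and DMSO and 100% = no enzyme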
# Conditions: purified E. coli Lon protease, at 7.94 µM, stronger effect = higher value
row,SMILES,inhibition
1,CC(C)(O)C1=C[N+](=O)CC=C1,-1.32% (inactive)
2,COc1ccc(C(=O)CCc2ccccc2O)c(OC)c1,-6.58% (inactive)
3,COc1ccc(NC(=O)CN2C(=O)COc3ccc(S(=O)(=O)N4CCOCC4)cc32)c(OC)c1,-3.19% (inactive)
4,CC1(C)OC(=O)C(=CSc2ccc(C(C)(C)C)cc2)C(=O)O1,-7.26% (inactive)
5,CCOCCc1nn2c(=O)cc(CSCC(=O)Nc3cccc(C)c3C)nc2s1,4.06% (inactive)
6,Cc1ccc(Cc2c(-c3ccco3)nc3ccc(Cl)cn23)cc1,-7.56% (inactive)
7,Cc1ccc(SCC(=O)Nc2nncs2)cc1,6.67% (inactive)
8,C/C(=N\NC(=O)CCn1nc(C)cc1C)C(C)(C)C,-2.11% (inactive)
9,CCCSc1ccc([C@H]2N[C@@](Cc3ccccc3)(C(=O)OC)[C@H]3C(=O)N(C)C(=O)[C@@H]23)cc1,22.2% (active)
10,Cc1ccc(CCNC(=O)c2ccc3nc4ccccc4c(=O)n3c2)cc1,4.65% (inactive)
11,CCN1CCN(CC(=O)c2cc(OC)c(OC)c(OC)c2)CC1,7.78% (inactive)
12,CSc1nc(C)nc(C2CC2)c1C#N,5.92% (inactive)
13,CSc1ccc(C(=O)C2CCCN(C(=O)c3ccc(C)nc3)C2)cc1 (stereo unspecified),-8.1% (inactive)
14,C/C(CC(O)(/C=N/O)c1ccccc1)=N\O (stereo unspecified),-3.3% (inactive)
15,CCCC(=O)OCC(=O)Nc1cc(Cl)ccc1[N+](=O)[O-],5.89% (inactive)
16,CC1=NN(C(=O)CCc2ccccc2O)C(O)(C(F)(F)F)C1 (stereo unspecified),18.2% (active)
17,O=C1c2ccccc2C(=O)c2c1cccc2N1CCN(Cc2ccccc2)CC1,5.59% (inactive)
18,c1cc(-n2cnnn2)ccc1NC1=NCCC1,-0.06% (inactive)
19,O=C(CN1CCN(S(=O)(=O)c2cccc(Cl)c2)CC1)N1CCCCC1,-0.39% (inactive)
20,COc1ccc(C2=CC(c3cccc(OC)c3)n3nnnc3N2)cc1 (stereo unspecified),16.1% (active)
21,CC#CC[N+](C)(C)CCCCCC,11.3% (inactive)
22,COC(=O)CNS(=O)(=O)c1ccc(Cc2ccc(S(=O)(=O)NCC(=O)OC)cc2)cc1,5.06% (inactive)

row,SMILES,inhibition
1,COc1c(C(C)C)oc2cc3oc(=O)ccc3cc12,0.79% (inactive)
2,CCOC(=O)C1(C(F)(F)F)N=C(N(C)C)OC(N(C)C)=N1,1.25% (inactive)
3,O=C(OCc1cn([C@H]2C[C@H](c3ccccc3)N(C(=O)c3cccs3)C[C@@H]2O)nn1)c1ccccc1,2.92% (inactive)
4,Cc1ccc(S(=O)(=O)CCC(=O)OCC(=O)NCCc2ccc(S(N)(=O)=O)cc2)cc1,-12.1% (inactive)
5,Cc1ccc2nc3c(cc(C(=O)NCCc4ccccc4)c(=N)n3CC3CCCO3)c(=O)n2c1 (stereo unspecified),18.8% (active)
6,Cc1ccc(C(=O)O)c(NC=O)c1OCc1ccccc1,-0.93% (inactive)
7,COc1cc(OC)c2ccc(=O)oc2c1C(CCN1CCN(c2ccccc2)CC1)c1ccc2c(c1)OCO2 (stereo unspecified),-2.01% (inactive)
8,COCc1cc(C(C)=O)ccc1OC,-3.49% (inactive)
9,Cc1cc(C(=O)OCC(=O)Nc2ccccc2Cl)c(C)o1,-2.91% (inactive)
10,CS(=O)(=O)N(C(=O)NC(=O)NC1CCS(=O)(=O)C1)C1CCCCC1 (stereo unspecified),-6.98% (inactive)
11,O=C(C1CCN(S(=O)(=O)Cc2ccccc2)CC1)N1CCCc2ccccc21,-0.35% (inactive)
12,O=C(CN1CCCSc2ccccc21)N1CCN(S(=O)(=O)c2ccccc2)CC1,4.26% (inactive)
13,Cc1ccccc1S(=O)(=O)NC(=O)C1(C)CCN1C(=O)C1(c2ccccc2)CCCC1 (stereo unspecified),-3.92% (inactive)
14,O=C(N/N=C1\CCSC1)c1cc(Cl)ccc1O,-2.2% (inactive)
15,COc1ccc(NCc2nnc(SCc3ccccc3)n2-c2ccc(OC)cc2)cc1,-3.02% (inactive)
16,C[C@H]1CN([C@@H](C)CO)C(=O)CCCn2cc(nn2)CO[C@@H]1CN(C)S(=O)(=O)c1ccc(-n2cccn2)cc1,7.06% (inactive)
17,CC(C)Cc1ccc(-c2cc3nc(NCc4cccc(Cl)c4)ccn3n2)cc1,-0.63% (inactive)
18,CCOCCCNC(=O)C(NC(=O)c1ccccc1O)c1ccccc1 (stereo unspecified),10.1% (inactive)
19,COc1ccc(COC(=O)N/N=C(\C)CC(=O)Nc2ccc(Cl)cc2)cc1,9.08% (inactive)
20,CCN(CC(=O)NC1CCS(=O)(=O)C1)c1nc(-c2cccnc2)nc2ccccc12 (stereo unspecified),-4.31% (inactive)
21,C=CCSc1ccc(S(=O)(=O)N2CCN(C)CC2)cn1,2.87% (inactive)
22,CSc1ccc(S(=O)(=O)N2CCC(C(=O)NCCc3ccccc3)CC2)cc1,11% (inactive)

row,SMILES,inhibition
1,CCCCOCCCNC(=O)C[C@@H]1C[C@@]2(C(=O)OC)CCCCC=C2N(CCC2=CCCCC2)C1=O,14.4% (active)
2,Cc1cc(OCCN2CCCC2)cc(C(C)C)c1,3.29% (inactive)
3,COCCOC(=O)c1sc(=S)n(CCOC)c1N,18.6% (active)
4,COC(=O)c1cccc(N(C(=O)c2ccco2)C(C(=O)NC2CCCC2)c2ccco2)c1 (stereo unspecified),-3.87% (inactive)
5,Cc1cccn2c(=O)c3cc(C#N)c(=NC(=O)c4cccnc4)n(CC4CCCO4)c3nc12 (stereo unspecified),21.1% (active)
6,O=C(OCCOc1ccccc1Cl)c1cc(S(=O)(=O)N2CCCCC2)ccc1N1CCOCC1,-5.06% (inactive)
7,Cc1ccc2nc(-c3ccco3)c(Cc3cccc(Cl)c3)n2c1,-7.22% (inactive)
8,CN1CCN(S(=O)(=O)c2ccc(N3CCN(S(=O)(=O)c4cccs4)CC3)nc2)CC1,-1.23% (inactive)
9,O=C(Cn1cnc2ccccc21)Nc1ccccc1-c1ccccc1,-15.9% (inactive)
10,CC1C(c2ccccc2)=[N+]([O-])C2(CCCC2)N1O (stereo unspecified),-2.56% (inactive)
11,COc1ccc(-c2cc3nc(NCCOc4ccccc4)ccn3n2)cc1,5.17% (inactive)
12,CCOC(=O)Cn1c(SC)nc2sc3c(c2c1=O)CC(C)(C)OC3,-4.5% (inactive)
13,O=C(COC(=O)Cn1cnc2ccccc21)Nc1cccc2c1C(=O)c1ccccc1C2=O,49.2% (active)
14,C=CCN1CCN(C(=O)CCCc2ccccc2)CC1,-7.13% (inactive)
15,CCC(C)c1ccc(NC(=S)NCc2ccccn2)cc1 (stereo unspecified),0.44% (inactive)
16,O=C(CN1CCCSc2ccccc21)N1CCN(S(=O)(=O)c2cccc(F)c2)CC1,19.9% (active)
17,COc1cccc(NC(=O)C2CCCN(c3ncnc4c3nc3n4CCCCC3)C2)c1 (stereo unspecified),-9.74% (inactive)
18,CC(=O)Nc1ccc(CN2CCN(Cc3ccc(F)c(F)c3)C(CCO)C2)cc1 (stereo unspecified),-13.9% (inactive)
19,CN(CC(=O)Nc1ccc(F)c(F)c1F)C(=O)C1CC(=O)N(C2CCCC2)C1 (stereo unspecified),-6.03% (inactive)
20,CCCCCCCCOC1OC(CO)C(O)C(O)C1NC(C)=O (stereo unspecified),5.86% (inactive)
21,CCOCCCNS(=O)(=O)Cc1ccccc1,5.68% (inactive)
22,COC(=O)Nc1ccc(S(=O)(=O)N2CCN(CCN3C(=O)C4C5C=CC(C5)C4C3=O)CC2)cc1 (stereo unspecified),-1.58% (inactive)

row,SMILES,inhibition
1,COc1ccc(-c2csc(C(O)c3cccc(Cl)c3)n2)cn1 (stereo unspecified),-11.3% (inactive)
2,COc1ncnc2c1N=C1CC(C)(C)CC(N)=C1S2,65.4% (active)
3,Cc1nn(CC(=O)Nc2ccc(C#N)cc2)c(C)c1[N+](=O)[O-],-15.5% (inactive)
4,Cc1ccc(CNC(=O)CCN2C(=O)[C@@H]3Cc4ccccc4CN3C2=O)cc1,1.97% (inactive)
5,COCCCNC(=S)NC(=O)c1ccc([N+](=O)[O-])cc1,-1.2% (inactive)
6,CCN(CC(=O)Nc1ccc2c(c1)OCO2)S(=O)(=O)c1ccccc1,7.87% (inactive)
7,Cc1ccc2c(c1)nnc1nnc(SCC(=O)O)n12,62% (active)
8,COc1ccc(Nc2nc(-c3cccnc3)nc3ccccc23)cn1,51.2% (active)
9,COCCn1c(N)c(NCc2ccccc2)c(=O)[nH]c1=O,31.1% (active)
10,COC(=O)[C@]12CCCCC=C1N(CCC1=CCCCC1)C(=O)[C@H](CC(=O)NCC1CCCCC1)C2,-2.93% (inactive)
11,O=C(COC(=O)C12CC3CC(CC(O)(C3)C1)C2)NC12CC3CC(CC(C3)C1)C2,14.8% (active)
12,O=c1c2ccccc2nc2n1C(CSCc1cccc(C(F)(F)F)c1)CS2 (stereo unspecified),-0.91% (inactive)
13,CC1=C(C(=O)Nc2cccc(C(=O)NCC(C)c3ccccc3)c2)SCCO1 (stereo unspecified),18.4% (inactive)
14,O=C(O)c1ccc(OCC2CCCO2)cc1 (stereo unspecified),-7.47% (inactive)
15,Cc1ccc(N(C(=O)c2sc(C)nc2C)C(C(=O)NC(C)(C)C)c2ccncc2)cc1 (stereo unspecified),2.66% (inactive)
16,O=C(C1CC(=O)N(c2ccc(Br)cc2)C1)N1CCCC1 (stereo unspecified),-8.68% (inactive)
17,O=C(COc1ccc(/C=N/NS(=O)(=O)c2ccccc2)cc1)NCCc1ccccc1,-5.95% (inactive)
18,CC1CC(C)CN(C(=O)COC(=O)c2ccc3ncsc3c2)C1 (stereo unspecified),0.01% (inactive)
19,Cc1cc(NS(=O)(=O)c2ccc(NC(=S)NC(=O)c3ccc(F)cc3Cl)cc2)no1,2.44% (inactive)
20,COC(=O)c1cccc(C(=O)N2CCC(CCC(=O)NCc3ccc(F)cc3)CC2)c1,-6.42% (inactive)
21,Cn1c(C(=O)OC(C(=O)NC2CCCCC2)c2ccccn2)cc2sccc21 (stereo unspecified),2.24% (inactive)
22,CCOC(=O)c1cc2cc(OC)ccc2n1C1CCN(C)CC1,3.4% (inactive)

row,SMILES,inhibition
1,CC/C(C)=N/Nc1nc2sc3c(c2c(=O)[nH]1)CC(C)(C)OC3,20.9% (active)
2,COc1ccc(C(=O)NC(C)CCc2ccccc2)c(OC)c1 (stereo unspecified),35.8% (active)
3,O=C(NC(=O)c1ccc(Cl)c(Cl)c1)OC1CCS(=O)(=O)C1 (stereo unspecified),-3.19% (inactive)
4,Cc1cc(Br)cn2c(Cc3ccsc3)c(-c3ccc(C#N)cc3)nc12,50.3% (active)
5,COc1ccc(/C=C/CN2CCCC(C(=O)c3cc(F)ccc3F)C2)cc1 (stereo unspecified),-0.58% (inactive)
6,O=C(C1=C(O)C(=O)N(c2ncccn2)C1c1cccs1)c1ccco1 (stereo unspecified),44.3% (active)
7,CC(C(=O)NC1CCCC1)N1CCN(S(=O)(=O)c2ccccc2Cl)CC1 (stereo unspecified),17.4% (active)
8,Oc1ccc2ccccc2c1N=Nc1nccs1,43.2% (active)
9,CCOC(=O)C1CCN(Cc2c(C(=O)N3CCOCC3)nc3c(C)cccn23)CC1,-0.49% (inactive)
10,O=C1C(C=NCC2CCCO2)=C(O)c2ccccc21 (stereo unspecified),3.5% (inactive)
11,COc1ccc(C2C(C#N)=C(N)Oc3cc(N)ccc32)cc1OC (stereo unspecified),-24.5% (inactive)
12,COc1ccc(NC(=O)CC(NC(C)c2ccccc2)C(=O)O)cc1 (stereo unspecified),1.2% (inactive)
13,CCC(=O)c1ccc(OCC(=O)N(CC)CC2COc3ccccc3O2)cc1 (stereo unspecified),5.37% (inactive)
14,O=C(COC(=O)c1c2c(nc3ccccc13)CCCC2)c1ccc(Br)s1,-4.86% (inactive)
15,Cc1cc(Br)cn2c(Cc3cccc(F)c3)c(-c3cccc(Br)c3)nc12,-1.91% (inactive)
16,CCC(C)(C)NC(=O)C(c1cccn1C)N(Cc1ccc(C)cc1)C(=O)Cn1nnc2ccccc21 (stereo unspecified),0.29% (inactive)
17,O=C(NCCc1ccco1)C(=O)NCCC1CCCCN1S(=O)(=O)c1ccccc1 (stereo unspecified),0.36% (inactive)
18,CC(C)N(C(=O)COC(=O)c1ccccc1C(=O)N1CCN(c2ccc(F)cc2)CC1)C(C)C,-12.1% (inactive)
